# Reference: the supplement of paper PMC13380429
# Values without a mark were called inactive.
# Tested on: Vero E6 infected with SARS-CoV-2
# Test: inhibition of SARS-CoV-2 cytopathic effect; higher = more antiviral protection, active = above 15
# Details: 48 h
Structure (SMILES),inhibition of SARS-CoV-2 cytopathic effect (1 nM),inhibition of SARS-CoV-2 cytopathic effect (8.33 nM),inhibition of SARS-CoV-2 cytopathic effect (100 nM),inhibition of SARS-CoV-2 cytopathic effect (833.33 nM),inhibition of SARS-CoV-2 cytopathic effect (10000 nM)
CCCc1c(OCCCOc2ccc(OCC(=O)O)cc2)ccc(C(C)=O)c1O,3.84%,-0.07%,1.16%,1.63%,1.76%
CC(CN1c2ccccc2Sc2ccccc21)N(C)C (stereo not given) [promethazine],-0.13%,-0.16%,-1.28%,0.5%,3.03%
O=C(COc1cccc2c(=O)[nH]ccc12)c1ccccc1,-1.31%,1.84%,-0.2%,-0.52%,0.99%
Nc1ccc(C(=O)NCC(=O)O)cc1 [4-aminohippuric-acid],-2.16%,-0.24%,-0.14%,0.71%,-1.9%
CN[C@@H]1[C@@H](O)[C@@H](O[C@@H]2[C@@H](O)[C@H](O[C@H]3OC(CN)=CC[C@H]3N)[C@@H](N)C[C@H]2N)OC[C@]1(C)O [Sisomicin (sulfate)],0.02%,0.45%,0.885%,-0.63%,-0.58%
CC(C)N(CCNC(=O)CN1CCCC1=O)C(C)C [pramiracetam],-3.32%,-1.27%,0.57%,3.04%,0.12%
Nc1c(Br)cc(Br)cc1CN[C@H]1CC[C@H](O)CC1 [ambroxol],-4.07%,-1%,-0.99%,1.23%,-1.75%
Nc1nc(=O)n([C@@H]2CS[C@H](CO)O2)cc1F [emtricitabine],-0.33%,-2.03%,4.2%,-0.69%,-0.34%
COc1ccc(/C=C/C(=O)Nc2ccccc2C(=O)O)cc1OC [tranilast],-0.23%,-1.52%,-1.22%,0.97%,1.42%
CC(C)C[C@H](NC(=O)CNC(=O)c1cc(Cl)ccc1Cl)B(O)O [ixazomib],-2.33%,2.02%,5.21%,-11%,22.9% (active)
